Molecules are shown by their SMILES. Several values for one entry are separate records, joined by “and”; a condition that tells them apart may be missing. Identical values can stand only once. Inconclusive results are not listed. Values without a mark were called inactive. Activity calls are given as the source filed them. The call rests on the fitted dose curve; in most records, active means well fitted inhibition curve with a large enough effect; inconclusive means small, poorly fitted or top-dose-only effect, or another doubt; inactive means flat fitted curve, though single readings scatter.

The experiment in a line: Confirmation Concentration-Response Assay for lipid storage modulators: for probe SAR round 2. The note with it: Drosophila S3 cells, BODIPY lipid droplet fluorescence, 18-24 h; series mostly up to 46.1 µM; activity change, negative = inhibition: at the top concentration. An excerpt:
NIH Molecular Libraries Probe Production Centers Network [MLPCN] NIH Chemical Genomics Center [NCGC] MLPCN Grant: 1 R03 MH085686-01 Assay Submitter (PI): Beller, Mathias; Max-Planck-Institut fur Biophysikalische Chemie NCGC Assay Overview: Storing lipids as a reservoir for energy or the anabolism of elementary metabolites is a common feature of probably all cells and is conserved from bacteria to humans. The universal cellular lipid storage organelle is the so-called lipid storage droplet (LD). Although ubiquitous, LDs share a simple structure composed of a hydrophobic core that harbors the storage lipids, which is shielded by a droplet-specific phospholipid monolayer to which proteins are attached. The current model of LD biogenesis involves an incorporation of the lipid core into the membrane leaflets of the endoplasmic reticulum (ER) followed by a subsequent budding-like maturation of a LD, which ultimately pinches off. Once released, LD volume can increase by localized lipogenesis or fusion of existing droplets. Storage lipids are re-mobilized enzymatically by lipase activity. Lipase regulation in the adipocyte is heavily studied and involves multiple components including catecholamine signaling, the LD-associated proteins Perilipin and comparative gene identification-58 (CGI-58) and at least two lipases named hormone sensitive lipase (HSL) and adipocyte triglyceride lipase (ATGL). LD regulation outside of the adipocyte is poorly understood and only few components are known. However, there is an urgent need to learn more about ectopic fat depots as mislocalized storage of lipids, for example in the liver or muscle, is an eminent health problem associated with insulin resistance or the metabolic syndrome. We developed a laser-scanning cytometer assay to enable 1,536-well screening and combined the results of the small molecules screen with an RNAi database based on lipid storage.
We dispensed 4 uL of cells at 1.25 x 10^6 cells/mL into LoBase Aurora COC 1,536-well plates (black walled, clear bottom) with a bottle-valve solenoid-based dispenser (Aurora) to obtain 5,000 cells/well. Triacsin C (Sigma-Aldrich T-4540), an inhibitor of long-chain fatty acyl CoA synthetase that blocks synthesis of triglycerides, was used as a positive control for lipid under-storage. A total of 23 nL of compound solution of different concentrations were transferred to the assay plates using a Kalypsys pin tool equipped with a 1,536-pin array containing 10-nL slotted pins (FP1S10, 0.457-mm diameter, 50.8 mm long; V&P Scientific). One microliter of oleic acid (400 uM) was added, and the plate was lidded with stainless steel rubber gasket lined lids containing pinholes. After 18-24 h incubation at 24 degree Celsius and 95% humidity, 4 uL of the dyes BODIPY 493/503 (Molecular Probes) and the Cell Tracker Red CMTPX dye (Molecular Probes) were added to the wells to stain lipid droplets and enumerate cell number, respectively. Fluorescence was detected by excitation of the fluorophores with a 488-nm laser on an Acumen Explorer (TTP Lab Tech). The total intensity in channel 1 (500-530 nm) reflected lipid droplet accumulation. Cells were detected using channel 3 (575- 640 nm) with 5-um width and 100-um depth filters. The ratio of the total intensity in PMT channel 1 over total intensity of channel 3 was also calculated. Percent activity was computed relative to an internal control (100% inhibited lipid droplet deposition due to the presence of 20 uM Triacsin C), which was added to 32 wells/plate.
With `CCNC(=O)C1CCN(C(=O)C(C)(C)NC(=O)Nc2ccccc2Cl)CC1`, the Potency is 14.1 µM (active). Same read-out and setting: the figure for `COc1ccc(-n2ncc3c2CCCC3NC(=O)c2ccccn2)cc1` (stereo unspecified) is 0.0016 µM (active); for `O=C(NC1CCCc2c1cnn2CCO)c1ccccn1` (stereo unspecified) it is 1.58 µM (active). As to `O=C(NC1CCCc2c1cnn2-c1ccc(F)cc1F)c1ccccc1` (stereo unspecified), the Potency is 0.025 µM (active). Regarding `O=C(NC1CCCc2c1cnn2-c1ccc(F)cc1F)c1ccccn1` (stereo unspecified), the Potency is 315 nM (active) and 6.3 nM (active). Same read-out and setting: next, `CC(C)(C)OC(=O)NCCOCCOCCOCCn1ncc2c1CCCC2NC(=O)c1ccccn1` (stereo unspecified): 0.158 µM (active); `CCOC(=O)C1CCN(C(=O)C(C)(C)NC(=O)Nc2ccc(F)c(F)c2)CC1`: 1.99 µM (active); `CCOC(=O)C1CCN(C(=O)C(C)(C)NC(=O)Nc2ccc(Oc3ccccc3)cc2)CC1`: 0.353 µM (active). Regarding `CCOc1ccc(CCNC(=O)c2cc3sccc3n2Cc2cccc(C)c2)cc1OCC`, the Potency was 0.0022 µM (active). Still for that read-out and setting: next, `O=C(NC1CCCc2c1cnn2-c1ccc(O)cc1)c1ccccn1` (stereo unspecified): 0.0007 µM (active). As to `CCOC(=O)C1CCN(C(=O)C(C)(C)NC(=O)Nc2ccc(-c3ccccc3)cc2)CC1`, the Potency was 1.41 µM (active). Same read-out and setting: the figure for `CCOC(=O)C1CCN(C(=O)C(C)(C)NC(=O)Nc2ccccc2Cl)CC1` is 0.705 µM (active).

For `O=C(NC1CCCc2c1cnn2-c1ccc(F)cc1F)c1cccs1` (stereo unspecified), the Potency is 0.0063 µM (active). On the same count and under the same terms, next, `CCOC(=O)C1CCN(C(=O)C(C)(C)NC(=O)Nc2ccc(N(C)C)cc2)CC1`: 5.6 µM (active); `CCOC(=O)C1CCN(C(=O)C(C)(C)NC(=O)Nc2cccc(C(=O)OC)c2)CC1`: 7.05 µM (active); `CCOC(=O)C1CCN(C(=O)C(C)(C)NC(=O)Nc2ccc(C(F)(F)F)cc2Cl)CC1`: 0.141 µM (active). Consider `CC(C)(NC(=O)Nc1ccccc1Cl)C(=O)N1CCC(C(=O)O)CC1`, for which the “activity change, negative = inhibition” value was -33.1%. Take `CCOC(=O)C1CCN(C(=O)C(C)(C)NC(=O)Nc2ccc3ccccc3c2)CC1`: the Potency is 4.99 µM (active). Same read-out and setting: next, `CCOC(=O)C1CCN(C(=O)C(C)(C)NC(=O)Nc2ccc(OC)c(Cl)c2)CC1`: 7.91 µM (active); `COc1cccc(-n2ncc3c2CCCC3NC(=O)c2ccccn2)c1` (stereo unspecified): 0.0025 µM (active); `CCOC(=O)C1CCN(C(=O)C(C)(C)NC(=O)Nc2cccc(OC)c2)CC1`: 4.45 µM (active). Still for that read-out and setting: next, `CCOC(=O)C1CCN(C(=O)C(C)(C)NC(=O)Nc2cccc(-c3csc(C)n3)c2)CC1`: 25 µM (active). With `CC(C)(C)OC(=O)NCCOCCOCCOc1ccc(-n2ncc3c2CCCC3NC(=O)c2ccccn2)cc1` (stereo unspecified), the Potency is 0.0018 µM (active). The same measure, in the same setting: the figure for `CCOC(=O)C1CCN(C(=O)C(C)(C)NC(=O)Nc2ccc(Cl)cc2Cl)CC1` is 0.445 µM (active); for `CC(C)(C)OC(=O)NCCOCCOCCOc1cccc(-n2ncc3c2CCCC3NC(=O)c2ccccn2)c1` (stereo unspecified) it is 0.0056 µM (active). Still for that read-out and setting: next, `O=C(NC1CCCc2c1cnn2-c1cccc(O)c1)c1ccccn1` (stereo unspecified): 0.005 µM (active). Same read-out and setting: the figure for `CCN(CC)C(=O)C1CCN(C(=O)C(C)(C)NC(=O)Nc2ccccc2Cl)CC1` is 15.8 µM (active); for `O=C(N[C@H]1CCCc2c1cnn2-c1ccc(F)cc1F)c1ccccn1` it is 22.3 µM (active).

Take `CCOC(=O)C1CCN(C(=O)C(C)(C)NC(=O)Nc2ccc(CN3CCOCC3)cc2)CC1`: the “activity change, negative = inhibition” value is -7.43%. Take `CCOC(=O)C1CCN(C(=O)C(C)(C)NC(=O)Nc2ccc3sccc3c2)CC1`: the Potency is 12.5 µM (active).

For `CCOC(=O)C1CCN(C(=O)C(C)(C)NC(=O)Nc2ccc3c(c2)CCC3)CC1`, the Potency is 12.5 µM (active).

These data come from PubChem BioAssay AID504432 (National Center for Advancing Translational Sciences (NCATS), 2011).
